Measured values: PubChem BioAssay
Active and inactive are the calls of the source. Unless noted, the rule behind the calls is not given here.

What was measured:
[1] = HepG2 liver cancer cell viability effects, profiling panel, resazurin fluorescence, 24 h, PK04 Diversity Set (AID 1172); conditions: higher = more signal
[2] = basal S. cerevisiae growth modulation, no modifier, primary screen, OD600, strain BY4716, 24 h, basal condition (AID 1173); conditions: OD600, 24 h, higher = more signal, called active from +8 up or from −8 down
[3] = MM1S myeloma cell viability, profiling panel, resazurin fluorescence, basal, 24 h, PK04 Diversity Set (AID 1174); conditions: higher = more signal, called active from +8 up or from −8 down;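 note: MM1S multiple myeloma cell line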
[4] = molecular target: Dihydroorotate dehydrogenase (quinone), mitochondrial (Plasmodium falciparum (isolate 3D7)) (UniProt Q08210); assay: PfDHODH enzyme inhibitors, primary screen, biochemical, C-terminal His tag, absorbance 600 nm (AID 1175); conditions: DCIP absorbance 600 nm, higher = more signal, called active from +8 up or from −8 down;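 note: recombinant parasite enzyme with a five histidine tag at its C terminus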
Chain of Dihydroorotate dehydrogenase (quinone), mitochondrial (Plasmodium falciparum (isolate 3D7)) (Q08210 whole entry, looked up): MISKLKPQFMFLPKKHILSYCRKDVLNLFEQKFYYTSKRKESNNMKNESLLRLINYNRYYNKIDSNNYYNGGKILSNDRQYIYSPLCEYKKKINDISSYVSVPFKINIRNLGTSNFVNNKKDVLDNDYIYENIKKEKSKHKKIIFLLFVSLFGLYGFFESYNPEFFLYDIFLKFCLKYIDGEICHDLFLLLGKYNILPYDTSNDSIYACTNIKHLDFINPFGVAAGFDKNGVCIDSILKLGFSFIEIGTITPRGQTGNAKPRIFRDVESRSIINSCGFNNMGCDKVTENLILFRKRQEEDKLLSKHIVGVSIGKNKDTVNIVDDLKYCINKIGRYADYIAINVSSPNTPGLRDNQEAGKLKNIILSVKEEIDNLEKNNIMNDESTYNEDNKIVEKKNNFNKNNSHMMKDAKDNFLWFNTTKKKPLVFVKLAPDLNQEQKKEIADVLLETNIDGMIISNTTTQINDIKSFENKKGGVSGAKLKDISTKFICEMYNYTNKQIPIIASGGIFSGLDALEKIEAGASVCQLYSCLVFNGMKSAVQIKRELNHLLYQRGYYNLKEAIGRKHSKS

[5] = S. cerevisiae RM11-1a growth modifiers, primary screen, strain RM11-1a, OD600, basal, 24 h (AID 1177); conditions: OD600, 24 h, higher = more signal, called active from +8 up or from −8 down;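 note: cultures grown under basal conditions with no added stressor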
[6] = E. coli acrAB mutant growth effects, primary screen, E. coli filamentation inducers, strain DRC39, OD650, 24 h (AID 1178); conditions: higher = more signal, called active from +8 up or from −8 down;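 note: growth measured as culture turbidity by optical density at 650 nm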
[7] = E. coli acrAB mutant growth effects, primary screen, E. coli filamentation inducers, strain DRC39, OD650, 48 h (AID 1179);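 note: screen aims at cell division blockers that make cells filament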; conditions: E. coli DRC39 delta-acrAB growth, higher = more signal, called active from +8 up or from −8 down
[8] = RPMI8226 myeloma cell viability, profiling panel, resazurin fluorescence, basal, 24 h, PK04 Diversity Set (AID 1180); conditions: higher = more signal;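 note: RPMI8826 multiple myeloma cell line at 5000 cells per well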
[9] = molecular target: E3 ubiquitin-protein ligase XIAP (Homo sapiens) (UniProt P98170); assay: XIAP binders, primary screen, biophysical, small-molecule microarray, fluorescence 635 nm (AID 1181); conditions: small-molecule microarray binding, higher = more signal;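 note: score merges 667 nm emission and signal to noise over triplicate slides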
Chain of E3 ubiquitin-protein ligase XIAP (Homo sapiens) (P98170 whole entry, looked up): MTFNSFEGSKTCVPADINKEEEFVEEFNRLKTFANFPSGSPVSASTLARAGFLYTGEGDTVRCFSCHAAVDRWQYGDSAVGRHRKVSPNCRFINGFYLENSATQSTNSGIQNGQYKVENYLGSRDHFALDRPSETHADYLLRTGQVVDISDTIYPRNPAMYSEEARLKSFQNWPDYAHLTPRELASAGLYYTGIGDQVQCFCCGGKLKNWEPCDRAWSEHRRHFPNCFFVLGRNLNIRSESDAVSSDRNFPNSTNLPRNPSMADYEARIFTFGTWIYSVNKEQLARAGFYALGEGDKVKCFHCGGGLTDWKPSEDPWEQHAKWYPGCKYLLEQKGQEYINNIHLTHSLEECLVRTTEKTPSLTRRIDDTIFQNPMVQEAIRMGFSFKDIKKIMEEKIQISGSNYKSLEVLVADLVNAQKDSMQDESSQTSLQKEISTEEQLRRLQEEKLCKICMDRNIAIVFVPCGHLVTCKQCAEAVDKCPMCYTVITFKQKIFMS

[10] = test system: XIP peptide (Xip251-270) binding; assay: small-molecule binders of XIP peptide, primary screen, biochemical, small-molecule microarray, fluorescence 635/667 nm, 0.1 µg/mL protein (AID 1182); conditions: fluorescent protein binding, 635 nm, higher = more signal, called active from +8 up or from −8 down
XIP peptide (Xip251-270) = assay: small-molecule binders of XIP peptide, primary screen, biochemical, small-molecule microarray, fluorescence 635/667 nm, 0.5 µg/mL protein (AID 1183); conditions: small-molecule microarray binding, fluorescence 635 nm; higher = more signal
[11] = Plasmodium falciparum growth inhibition, primary screen, strain 3D7, DAPI fluorescence, 100 nL (AID 1184);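 note: parasites grown inside human red blood cells in medium with human serum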; conditions: P. falciparum 3D7 growth, 3 d, higher = more signal
[12] = molecular target: Homeobox protein Hox-A13 (Mus musculus) (UniProt Q62424); assay: inhibitors of HoxA13-DNA binding, primary screen, biochemical, fluorescence polarization, labeled oligonucleotide (AID 1185); conditions: 15 min, higher = more signal, called active from +8 up or from −8 down
Chain of Homeobox protein Hox-A13 (Mus musculus) (Q62424 whole entry, looked up): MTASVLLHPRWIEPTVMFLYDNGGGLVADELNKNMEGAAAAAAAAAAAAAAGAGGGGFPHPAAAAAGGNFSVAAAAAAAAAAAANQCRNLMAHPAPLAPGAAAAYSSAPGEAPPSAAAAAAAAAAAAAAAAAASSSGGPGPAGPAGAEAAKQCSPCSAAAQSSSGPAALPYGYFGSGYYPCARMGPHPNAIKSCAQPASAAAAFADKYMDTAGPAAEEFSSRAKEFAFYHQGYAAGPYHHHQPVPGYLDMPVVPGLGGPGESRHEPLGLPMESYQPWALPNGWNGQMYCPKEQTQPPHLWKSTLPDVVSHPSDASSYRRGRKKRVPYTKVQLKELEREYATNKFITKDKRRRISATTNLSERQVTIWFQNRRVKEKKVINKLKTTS

[13] = inhibitors of hydroxyurea-induced Chk1 phosphorylation, primary screen, imaging, HeLa, phospho-Chk1 antibody, percent positive cells (AID 1186); conditions: hydroxyurea-induced phospho-Chk1 immunofluorescence imaging, higher = more signal
[14] = inhibitors of hydroxyurea-induced Chk1 phosphorylation, primary screen, imaging, HeLa, phospho-Chk1 nuclear intensity (AID 1187); conditions: hydroxyurea-induced phospho-Chk1 immunofluorescence imaging, higher = more signal

With `COc1ccc([Si](C)(C)[C@H]2[C@H](CC(=O)N3Cc4ccccc4C[C@H]3CO)O[C@@]3(C(=O)N(Cc4cccc(N5CCOC5=O)c4)c4ccccc43)[C@@H]2C)cc1` the z-score [1] was -0.341, the z-score [2] was -2.22 (inactive) and the z-score [3] was -1.71 (inactive). The composite z-score [4] was -0.135 (inactive), the z-score [5] was 0.446 (inactive) and the z-score [6] was 1.63 (inactive). The z-score [7] was 0.856 (inactive), the z-score [8] was -1.75 and the composite z-score [9] was 0.22. The composite z-score [10] was 0.873 (inactive), the composite z-score (XIP peptide (Xip251-270)) was 0.625 and the z-score [11] was -1.55. For the same compound, the z-score [12] was -3.02 (inactive), the z-score [13] was -0.958 (inactive) and the z-score [14] was -0.191 (inactive).

In the case of `O=C1c2ccccc2[C@](Cc2ccccc2I)(C(=O)O)[C@H](c2ccc(CO)cc2)N1C1CCCCC1`, the z-score [1] is reported as -0.221, the z-score [2] is reported as -1.14 (inactive) and the z-score [3] is reported as 1.8 (inactive). For the same compound, the composite z-score [4] was -0.0088 (inactive), the z-score [5] was -1.05 (inactive) and the z-score [6] was 0.938 (inactive). For the same compound, the z-score [7] was 0.832 (inactive), the z-score [8] was 1.36 and the composite z-score [9] was 0.0225. The composite z-score [10] was 1.87 (inactive), the composite z-score (XIP peptide (Xip251-270)) was 0.734 and the z-score [11] was -1.49. The z-score [12] was -2.96 (inactive), the z-score [13] was -0.225 (inactive) and the z-score [14] was -0.395 (inactive).

With `C=CCNC(=O)[C@@H]1[C@H]2C(=O)O[C@H](c3ccccc3)[C@H](c3ccccc3)N2[C@H](c2ccc(OCCO)cc2)[C@@]12C(=O)N(C(=O)OCCOC)c1ccc(C#CC3(O)CCCCCC3)cc12` the z-score [1] was 0.14, the z-score [2] was -0.985 (inactive) and the z-score [3] was 0.39 (inactive). The composite z-score [4] was -1.57 (inactive), the z-score [5] was 0.442 (inactive) and the z-score [6] was 0.862 (inactive). For the same compound, the z-score [7] was 0.351 (inactive), the z-score [8] was 0.239 and the composite z-score [9] was 0.276. For the same compound, the composite z-score [10] was 0.87 (inactive), the composite z-score (XIP peptide (Xip251-270)) was 0.675 and the z-score [11] was -2.33. For the same compound, the z-score [12] was 2.65 (inactive), the z-score [13] was -0.0211 (inactive) and the z-score [14] was 0.0364 (inactive).

With `COc1ccc([Si](C)(C)[C@H]2[C@H](CCO)O[C@@]3(C(=O)N(Cc4ccccc4)c4ccc(N5C(=O)c6cccc7cccc5c67)cc43)[C@@H]2C)cc1` the z-score [1] was 0.175, the z-score [2] was 0.432 (inactive) and the z-score [3] was -2.33 (inactive). For the same compound, the composite z-score [4] was 0.386 (inactive), the z-score [5] was 4.08 (inactive) and the z-score [6] was 2.4 (inactive). The z-score [7] was 2.17 (inactive), the z-score [8] was -2.04 and the composite z-score [9] was -0.0473. The composite z-score [10] was 1.25 (inactive), the composite z-score (XIP peptide (Xip251-270)) was 0.353 and the z-score [11] was -2.48. For the same compound, the z-score [12] was 0.2 (inactive), the z-score [13] was -1.01 (inactive) and the z-score [14] was -0.207 (inactive).

For `O=C1O[C@@H](c2ccccc2)[C@@H](c2ccccc2)N2[C@@H](c3ccc(O)cc3)[C@]3(C(=O)Nc4ccccc43)[C@@H](C(=O)N3CCN(c4ncccn4)CC3)[C@H]12`, the z-score [1] was 0.838, the z-score [2] was -0.863 (inactive) and the z-score [3] was -0.798 (inactive). For the same compound, the composite z-score [4] was -0.63 (inactive), the z-score [5] was -0.0045 (inactive) and the z-score [6] was 0.208 (inactive). For the same compound, the z-score [7] was 1.05 (inactive), the z-score [8] was -0.442 and the composite z-score [9] was -0.311. The composite z-score [10] was 1.55 (inactive), the composite z-score (XIP peptide (Xip251-270)) was -0.278 and the z-score [11] was -1.46. For the same compound, the z-score [12] was -2.96 (inactive), the z-score [13] was -0.231 (inactive) and the z-score [14] was -0.242 (inactive).

For `C=C(COC)/C(=C/C[C@@H](OC(=O)c1ccncc1)c1ccc(OCCO)cc1)c1cc(C(=O)OC)ccc1OC`, the z-score [1] was 0.789, the z-score [2] was -2.19 (inactive) and the z-score [3] was 1.36 (inactive). For the same compound, the composite z-score [4] was -1.32 (inactive), the z-score [5] was -2.6 (inactive) and the z-score [6] was 2.65 (inactive). The z-score [7] was 1.79 (inactive), the z-score [8] was 1.16 and the composite z-score [9] was -0.103. For the same compound, the composite z-score [10] was 1.08 (inactive), the composite z-score (XIP peptide (Xip251-270)) was 0.749 and the z-score [11] was -2.98. For the same compound, the z-score [12] was -4.62 (inactive), the z-score [13] was -0.252 (inactive) and the z-score [14] was 0.535 (inactive).

In the case of `COc1cc(CO)cc(I)c1O[C@H]1C=C(C(=O)NCCO)C[C@@H](NCCc2c[nH]c3ccccc23)[C@@H]1O`, the z-score [1] is reported as 0.507, the z-score [2] is reported as -8.04 (active) and the z-score [3] is reported as 0.221 (inactive). For the same compound, the composite z-score [4] was 1.23 (inactive), the z-score [5] was 0.216 (inactive) and the z-score [6] was 2.21 (inactive). The z-score [7] was -0.41 (inactive), the z-score [8] was 0.848 and the composite z-score [9] was -0.242. For the same compound, the composite z-score [10] was -0.26 (inactive), the composite z-score (XIP peptide (Xip251-270)) was 0.0826 and the z-score [11] was -3. The z-score [12] was -7.08 (inactive), the z-score [13] was -0.925 (inactive) and the z-score [14] was -0.879 (inactive).
